Results filed as inconclusive are left out. Activity calls are given as the source filed them. Calls come from the whole dose curve; as a rule, active = well fitted curve in the direction sought with a large enough effect; inconclusive = small, poorly fitted or top-dose-only effect, or another doubt; inactive = no such curve, though single readings can be large; an effect the other way counts as inactive or inconclusive. Where a SMILES comes first, the peptide text is derived from it. Bridges are numbered along the chain shown (N, C = ends). [ ]: non-standard residue; d: D form. The star is where a group is joined. ξ: configuration not given here. d(aThr) = C[C@@H](O)[C@@H](N)C(=O)O; ξThr(3R) = C[C@@H](O)C(N)C(=O)O; X3 = CC[C@@H](C)CCCCC(=O)*; dDab = NCC[C@@H](N)C(=O)O
Columns and labels:
[1] = qHTS assay to identify small molecule inhibitors of chordoma cells - UCH-1 (AID 1259355); note: nearly all actives have a fitted effect of over 55% in size
Summary of the method: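 A 48hr growth-inhibition format: each drug tested at 15 concentrations together with added auranofin, camptothecin, doxorubicin, rubitecan and topotecan, with cell viability quantified as CellTiter-Glo luminescence.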

[2] = qHTS assay to identify small molecule inhibitors of chordoma cells - UCH-2 (AID 1259356); note: series mostly up to about 46 µM
[3] = P-glycoprotein substrates identified in KB-8-5-11 adenocarcinoma cell line, qHTS therapeutic library screen (AID 1346987); conditions: outcome: dose series up to 44.5 µM unless noted; note: nearly all actives have a fitted effect of over 65% in size
Summary of the method: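 Luminescence from CellTiter-Glo, read 5 min after addition, quantified survival of KB-8-5-11 (P-gp-overexpressing) cells exposed to compounds for 72 h. AC50 was derived from concentration-response curves.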

Measured: Potency

C=C1c2c(Cl)ccc(O)c2C(O)=C2C(=O)[C@]3(O)C(O)=C(C(N)=O)C(=O)[C@@H](N(C)C)[C@@H]3[C@@H](O)[C@H]12
inactive: [1] | [2] | [3]

NCC[C@H](O)C(=O)N[C@@H]1C[C@H](N)[C@@H](O[C@H]2O[C@H](CN)[C@@H](O)[C@H](O)[C@H]2O)[C@H](O)[C@H]1O[C@H]1O[C@H](CO)[C@@H](O)[C@H](N)[C@H]1O
inactive: [1] | [2] | [3]

C#C[C@]1(O)CC[C@@H]2[C@H]3CCC4=CC(=O)CC[C@H]4[C@H]3C(=C)C[C@@]21CC
inactive: [1] | [2] | [3]

O=P(O)(O)OP(=O)(O)OP(=O)(O)O
inactive: [1] | [2] | [3]

C(=C\c1ccncc1)/c1ccccc1
inactive: [1] | [2] | [3]

CC(C)[C@@H]1CC[C@@H](C)C[C@H]1O
inactive: [1] | [2] | [3]

O=S(=O)(O)CCCS(=O)(=O)O
inactive: [1] | [2] | [3]

Nc1nc(/C(=C/CC(=O)O)C(=O)N[C@@H]2C(=O)N3C(C(=O)O)=CCS[C@H]23)cs1
inactive: [1] | [2] | [3]

C[C@H](CCC(=O)O)[C@H]1CC[C@H]2[C@@H]3[C@H](O)C[C@@H]4C[C@H](O)CC[C@]4(C)[C@H]3C[C@H](O)[C@]12C
inactive: [1] | [2] | [3]

CN[C@H](CC(C)C)C(=O)N[C@H]1C(=O)N[C@@H](CC(N)=O)C(=O)N[C@H]2C(=O)N[C@H]3C(=O)N[C@H](C(=O)N[C@@H](C(=O)O)c4cc(O)cc(O)c4-c4cc3ccc4O)[C@H](O)c3ccc(c(Cl)c3)Oc3cc2cc(c3O[C@@H]2O[C@H](CO)[C@@H](O)[C@H](O)[C@H]2O[C@H]2C[C@](C)(N)C(O)[C@H](C)O2)Oc2ccc(cc2Cl)[C@H]1O (stereo partly drawn)
inactive: [1] | [2] | [3]

CO/N=C(\C(=O)N[C@@H]1C(=O)N2C(C(=O)O)=C(CSc3nc(C)c(CC(=O)O)s3)CS[C@H]12)c1csc(N)n1
inactive: [1] | [2] | [3]

CCCCCCCCCCCCOCCCN
inactive: [1] | [2] | [3]

CC(=O)OCC1=C(C(=O)O)N2C(=O)[C@@H](NC(=O)Cc3ccccc3)[C@H]2SC1
inactive: [1] | [2] | [3]

CC1(C)[C@@H]2CC[C@@]1(C)[C@H](OC(=O)CSC#N)C2
inactive: [1] | [2] | [3]

C=C1CC[C@H](O)CC1=C/C=C1\CCC[C@]2(C)[C@@H]([C@H](C)/C=C/[C@H](C)C(C)C)CC[C@@H]12
inactive: [1] | [2] | [3]

CN1C(=O)OC(C)(C)C1=O
inactive: [1] | [2] | [3]

C=C(C)C1CC=C(C)CC1 (stereo not drawn)
inactive: [1] | [2] | [3]

NC(=S)NS(=O)(=O)c1ccc(N)cc1
inactive: [1] | [2] | [3]

CCN(CC)CCOC[C@H]1O[C@@H](O)[C@H](OCCN(CC)CC)[C@@H](O)[C@@H]1O
inactive: [1] | [2] | [3]

C[C@H](N)C(=O)N[C@@H](C)P(=O)(O)O
inactive: [1] | [2] | [3]

O=C1CCC(c2ccccc2)(C2CCN(Cc3ccccc3)CC2)C(=O)N1 (stereo not drawn)
inactive: [1] | [2] | [3]

Cc1cc(=O)c(C(=O)N[C@@H](C(=O)N[C@@H]2C(=O)N3C(C(=O)O)=C(CSc4nnnn4C)CS[C@H]23)c2ccc(O)cc2)c[nH]1
inactive: [1] | [2] | [3]

CC(C)c1ncc([N+](=O)[O-])n1C
inactive: [1] | [2] | [3]

C[C@@H](O)[C@H]1C(=O)N2C(C(=O)[O-])=C(SC3Cn4cnc[n+]4C3)[C@H](C)[C@H]12 (stereo partly drawn)
inactive: [1] | [2] | [3]

NC(=O)c1ccc[n+]([C@@H]2O[C@H](COP(=O)([O-])OP(=O)(O)OC[C@H]3O[C@@H](n4cnc5c(N)ncnc54)[C@H](O)[C@@H]3O)[C@@H](O)[C@H]2O)c1
inactive: [1] | [2] | [3]

C[C@H](CCC(=O)O)[C@H]1CC[C@H]2[C@@H]3CC[C@@H]4C[C@H](O)CC[C@]4(C)[C@H]3C[C@H](O)[C@]12C
inactive: [1] | [2] | [3]

CCCCC(O)c1ccccc1 (stereo not drawn)
inactive: [1] | [2] | [3]

C[N@+]12CCCC[C@@H]1CCC(=C(c1cccs1)c1cccs1)C2
inactive: [1] | [2] | [3]

NC(=O)[C@@H]1C[C@]2(NC(=O)NC2=O)c2cc(F)ccc2O1
inactive: [1] | [2] | [3]

C=Cc1ccc(S(=O)(=O)O)cc1
inactive: [1] | [2] | [3]

CC[C@@H](C)CCCCC(=O)N[C@H](CCN)C(=O)N[C@@H](C(=O)N[C@H](CCN)C(=O)N[C@@H]1CCNC(=O)C([C@@H](C)O)NC(=O)[C@@H](CCN)NC(=O)[C@@H](CCN)NC(=O)[C@@H](CC(C)C)NC(=O)[C@@H](Cc2ccccc2)NC(=O)[C@@H](CCN)NC1=O)[C@@H](C)O (stereo partly drawn) (X3-[dDab][d(aThr)][dDab][dDab][dDab][dF][dL][dDab][dDab][ξThr(3R)]; lactam 4-C)
inactive: [1] | [2] | [3]
